Laboratory results published in PubChem BioAssay (NCI).
About 79,000 compounds went through this panel and 15% of them were active in at least one assay; those are over-represented in the sample as a whole. Values without a mark were called inactive. Active and inactive are the calls of the source. Rule as the data show it: active = growth inhibition above about 70%; inactive = the rest.

Test: NCI Yeast Anticancer Drug Screen. Data for the mlh1 strain (AID 171);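 also: 0% = growth of vehicle-treated control cultures of the same strain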
Conditions: S. cerevisiae mlh1 strain growth inhibition, stronger effect = higher value
Description: Growth inhibition of yeast strains with defined genetic alterations is measured as a screen for potential anti-cancer activity. Selected strains with alterations in DNA damage repair or cell cycle control were exposed to compounds and growth inhibition was measured relative to vehicle treated controls. The strain used in this assay is mlh1

SMILES | growth inhibition (at 1.2 µM) | growth inhibition (at 3.7 µM) | growth inhibition (at 11.0 µM) | growth inhibition (at 33.0 µM) | growth inhibition (at 100.0 µM)
CC(C)OC(=O)c1ccc(CCc2cc(O)c(Br)cc2O)cc1 | 55% | 70% (active) | 71% (active) | 72% (active) | 94% (active)
Cc1ccccc1N=Cc1cc(Cl)ccc1O | 7% | -5% | 0% | 22% | 87% (active)
CCOC(=O)CC1(C(=O)OCC)c2[nH]c3ccccc3c2CCN1Cc1ccccc1 (stereo not given) | -4% | -3% | -2% | 11% | 45%
COc1ccc(N=CN(C)C)c(C)c1 | -37% | -3% | -16% | 93% (active) | 96% (active)
CCCCN(CCCC)CCC(O)c1cc2c(Cl)cc(Cl)cc2c2cc(C(F)(F)F)ccc12 (stereo not given) | 14% | 23% | 98% (active) | 99% (active) | 96% (active)
CCOC1Oc2ccccc2-c2nc(N)ncc21 (stereo not given) | 11% | 16% | 1% | 4% | -1%
CC(NCCN(C)C)C1CCC2C3CCc4cc(O)ccc4C3CCC12C (stereo not given) | 4% | 4% | 26% | 78% (active) | 97% (active)
COC1=C(N)C(=O)c2nc(-c3nc(C(=O)O)c(C)c(-c4ccc(OC)c(OC)c4O)c3N)ccc2C1=O | 95% (active) | 98% (active) | 98% (active) | 98% (active) | 97% (active)
